An excerpt weighted towards active compounds, which were near 7.9% of everything screened.
KB-V1 cytotox – qHTS assay for MDR1-selective chemotherapeutics: Primary screen using the drug-selected MDR subline cells KB-V1; KB-V1 MDR cells viability, CellTiter-Glo, 72 h; AID 1347076, 2019; Potency, µM (highest dose often 46.1 µM), hits mostly cytotoxic; 400,000 compounds, 3.4% hits; also: nearly all actives have a fitted effect of over 60% in size
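In this primary screen, KB-V1 cells overexpressing P-gp are incubated with library compounds (lowest to highest concentration) for 72 h at 37 degrees C before a luminescent ATP viability read.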
SW480 rereplic – A quantitative high throughput screen for small molecules that induce DNA re-replication in SW480 colon adenocarcinoma cells; 340,000 compounds, 1.8% hits; Potency, µM (series often up to 46.1 µM), most hits filed as activators; SW480 DNA re-replication, Hoechst DNA content imaging, 48 h; also: nearly all actives have a fitted effect of over 55% in size
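Readout is total intensity of Hoechst-stained nuclei, excited at 405 nm and collected at 500-530 nm. Compound treatment lasted 48 hr at 37 C in 5% CO2 before staining.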
MCF10A rereplic – A quantitative high throughput screen for small molecules that induce DNA re-replication in MCF 10a normal breast cells; MCF 10A DNA re-replication, Hoechst nuclear intensity, 48 h; Potency, µM (top dose mostly 46.1 µM), actives largely listed as activators; 350,000 compounds, 2.9% hits; AID 624296, 2012; also: nearly all actives have a fitted effect of over 50% in size
KB-3-1 tox – qHTS assay for MDR1-selective chemotherapeutics: Primary screen using the parental adenocarcinoma cell KB-3-1; Potency, µM (highest dose often 46.1 µM), actives largely listed as cytotoxic; AID 1347075, 2019; KB-3-1 viability, CellTiter-Glo ATP luminescence, 72 h; 400,000 compounds, 1.4% hits; also: nearly all actives have a fitted effect of over 60% in size
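72 h, 37 °C compound treatment of KB-3-1 parental cells; CellTiter-Glo added, 10 min, luminescence read. Data corrected against DMSO-only plates and normalized before curve fitting.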
HT1080-NT tox – qHTS for induction of synthetic lethality in tumor cells producing 2HG: qHTS for the HT-1080-NT fibrosarcoma cell line. HT-1080-NT fibrosarcoma viability, CellTiter-Glo ATP luminescence, 48 h. Potency, µM (highest dose often 46.1 µM), usual class: cytotoxic. 360,000 compounds, 1.6% hits;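 also: NT is the 2HG producing partner of a matched IDH1 knockdown line; nearly all actives have a fitted effect of over 55% in size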
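750 cells/well, RPMI + 5% FBS; 2 h settle, compound pin-transfer, 48 h at 37 degrees C. CellTiter-Glo 10 min RT, luminescence. Normalized to DMSO and media-only wells.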
HT1080 IDH1KD tx – qHTS for induction of synthetic lethality in tumor cells producing 2HG: qHTS for the HT-1080-IDH1KD cell line. HT-1080 IDH1 knockdown viability, ATP luminescence, 48 h. 360,000 compounds, 2% hits. Potency, µM (highest dose often 46.1 µM), hits mostly cytotoxic
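Knockdown cells (IDH1KD HT-1080) received compounds 2 h after plating at 750 cells/well and were kept 48 h at 37 °C in 5% FBS RPMI. A CellTiter-Glo luminescence read gave % activity for curve fitting.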
Numbers stand for hits; i = inactive; ? = inconclusive; nt = no result shown; ! = not active in a repeat. Calls follow the shape of the dose curve; as a rule, active = well fitted curve in the direction sought with a large enough effect; inconclusive = small, poorly fitted or top-dose-only effect, or another doubt; inactive = no such curve, though single readings can be large; an effect the other way counts as inactive or inconclusive.

SMILES	KB-V1 cytotox	SW480 rereplic	MCF10A rereplic	KB-3-1 tox	HT1080-NT tox	HT1080 IDH1KD tx
CCNC(=O)C1(C)CCCN(C(=O)C2(c3ccc(Cl)cc3)CCCC2)C1 (centres undefined)	i	nt	nt	i	i	i
Cn1c(=O)cc(SCC(=O)Nc2ccc3c(c2)OCO3)c2ccccc21	?	i	i	i	i	i
CSc1ccccc1OCc1cc(C(=O)NCCN2CCCc3ccccc32)no1	i	i	i	i	i	12µM
Cc1nnc(N)s1	i	i	?	i	i	i
Nc1nc2ccccc2n1/N=C/c1ccc(Br)cc1	9.2µM	i	i	i	i	i
Cc1ccc(-c2nc(CSc3nnc(C)n4c3cc3occc34)c(C)o2)cc1	i	nt	nt	i	nt	nt
COc1ccc(N(C(=O)c2snc(C(N)=O)c2N)C(C(=O)NC2CCCC2)c2ccc3ncccc3c2)cc1 (centres undefined)	i	?	?	i	i	i
CC(C)C1CC(CCNCc2ccc(N(C)C)cc2)(c2ccccc2)CCO1 (centres undefined)	?	i	?	21µM	i	?
Cc1ccc(NC(=O)N2CCCC2C(=O)Nc2ccc3c(c2)OCCO3)cc1 (centres undefined)	i	i	i	i	i	i
CCOC(=O)c1ccsc1NC(=O)CCS(=O)(=O)c1ccccc1	nt	?	i	nt	i	i
Cc1ccc(S(=O)(=O)c2cc3c(=O)n4ccccc4nc3n(C)c2=N)cc1	6.5µM	?	?	i	i	i
Clc1ccc(COn2c(-c3ccccc3)nc3ccccc32)cc1	?	?	21µM	?	i	i
CCN(CC)S(=O)(=O)c1cccc(C(=O)NNC(=O)c2ccc3[nH]c(=O)c(=O)[nH]c3c2)c1	i	i	i	i	i	i
COc1cccc(C(=O)/C=C2\Sc3ccccc3N2C)c1	i	?	18.4µM	?	i	i
COc1ccccc1C1SCCN1S(=O)(=O)c1cccc(C(F)(F)F)c1 (centres undefined)	16µM	i	i	i	i	i
Cc1nn(C)c(C(=O)N2CCc3ccccc32)c1Br	?	i	?	i	i	i
CCOc1ccc(C(=O)Nc2nnc(SCc3cc(=O)c4cc(C)ccc4[nH]3)s2)cc1	?	nt	nt	i	nt	nt
CCOC(=O)c1c(-c2ccccc2)oc2ccc(NS(=O)(=O)c3ccc(C(C)C)cc3)cc12	i	nt	nt	i	nt	nt
COc1ccc(NC(=O)Cn2nc(-c3ccccc3)c3cnc4ccc(C)cc4c32)cc1	i	nt	nt	i	nt	nt
Cc1cccc(C(=O)NCc2ccc(S(N)(=O)=O)cc2)c1[N+](=O)[O-]	i	i	i	i	i	i
O=C(COc1coc(CN2CCN(c3ccc(F)cc3)CC2)cc1=O)NC1CCCCC1	4.11µM	i	i	?	i	i
CS(=O)(=O)c1ccccc1-c1nnc(NC(=O)c2ccc(S(=O)(=O)N3CCCC3)cc2)o1	i	i	i	i	i	i
CCCCCn1c(N)c(-c2nc3ccccc3s2)c2c([N+](=O)[O-])nn(CC)c(=O)c21	18µM	i	2.9µM	i	i	i
Cc1c(C(=O)N2CCN(c3ccc(C(F)(F)F)cn3)CC2)oc2ccccc12	i	i	23µM	i	i	i
C/C(=N/NC(=O)c1cccs1)c1ccc(N2CCOCC2)cc1	i	0.52µM	i	i	i	i
SMILES	KB-V1 cytotox	SW480 rereplic	MCF10A rereplic	KB-3-1 tox	HT1080-NT tox	HT1080 IDH1KD tx
CN1CC[C@]23c4ccccc4N[C@H]1[C@]21CCN(C)[C@H]3Nc2ccccc21	i	i	i	i	i	i
Cc1ccc(NC(=O)Nc2c[nH]c(=O)[nH]c2=O)c(Cl)c1	i	nt	nt	i	nt	nt
COc1ccc(-c2nc(SC(C)C(=O)NCC3CCCO3)n[nH]2)cc1 (centres undefined)	i	16.4µM	13µM	?	?	?
O=C(O)C1CCCCC1C(=O)NC1C2CC3CC(C2)CC1C3 (centres undefined)	?	i	i	i	i	i
COc1ccc(-c2nc(CCl)cs2)cc1	i	i	?	i	i	i
CC(=O)c1ccc(S(=O)(=O)N2CCNC(=O)C2)cc1	i	i	i	i	i	i
O=C1CC(N2C(=O)/C(=C/C=C/c3ccccc3)SC2=S)C(=O)N1c1ccccc1 (centres undefined)	i	i	4.61µM	i	i	i
COc1ccc(N=C2SC(CC(=O)Nc3ccc(OC)cc3OC)C(=O)N2C)cc1 (centres undefined)	18µM	i	i	i	i	i
CN(C(=O)c1ccc(NC(=O)C2CCCN(C(=O)OC(C)(C)C)C2)cc1)C1CCCC1 (centres undefined)	i	i	i	i	i	i
Cc1nc2ccccc2n1CC(=O)NC1CCCCCC1	15µM	i	i	?	?	?
Cc1cccc2cc3c(N)c(C#N)sc3nc12	1.46µM	?	?	?	i	i
COc1cccc(CC2(CO)CCCN(Cc3[nH]c4ccc(C)cc4c3C)C2)c1 (centres undefined)	?	?	3.3µM	?	?	?
C[C@@H]1CCCCO[C@H](CN(C)Cc2ccc(C(F)(F)F)cc2)[C@H](C)CN([C@@H](C)CO)C(=O)c2cc(NC(=O)Cc3ccccc3)ccc2O1	26µM	nt	nt	?	16µM	18µM
N#Cc1ccc(C(=O)Nc2cccc(S(=O)(=O)NC3=NCCC3)c2)cc1	i	i	i	i	i	i
CCOc1cc(CNC(=O)c2ccc(C)c(NC(=O)c3nsc4ccccc34)c2)ccc1OC	i	nt	nt	i	nt	nt
Fc1ccc(-c2nc3c(Cl)cc(C(F)(F)F)cn3c2Cc2cccc(Cl)c2)cc1	i	nt	nt	23µM	i	i
CC1=CN2C(=N)/C(=C/c3ccco3)C(=O)N=C2S1	i	i	i	i	i	i
Cc1nc(SC(C)C(=O)NCC2CCCO2)c2cc(-c3ccccc3)sc2n1 (centres undefined)	?	?	11.6µM	?	i	?
Cc1ccc(C(=O)N2CCN(c3cccc(C)c3C)CC2)o1	?	i	?	16µM	?	?
C[C@@H]1CN([C@H](C)CO)C(=O)c2cc(NC(=O)Nc3ccc(F)cc3)ccc2O[C@@H](C)CCCCO[C@H]1CN(C)Cc1ccc(C(=O)O)cc1	?	nt	nt	i	i	i
Cc1ccc(NC(=O)CSC2=Nc3ccccc3C3CC=NN23)c(C)c1 (centres undefined)	13µM	i	i	i	i	i
CCc1ccccc1NC(=O)Cn1nnc(C(=O)NCc2cccs2)c1N	i	3.3µM	?	9.2µM!	5.8µM	4.1µM
Cc1ccc(-c2cc(NC=O)c3ncc(-c4cccc(C(=O)N(C)C)c4)n3c2)cc1	i	nt	nt	?	?	?

Bioassay records (PubChem BioAssay)
